Each structure is given as a SMILES string. This is part of a sample that, as a whole, favours compounds with a hit. Of some 83,000 tested, about 20% had one in any assay.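 Activity criterion: percent growth below 10, measured after cells in 96-well plates were exposed to a single compound concentration for 48 hours.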 Calls of active or inactive are those of the source.

Here are results for 40 molecules from PubChem BioAssay (NCI).

The assay relates to HT29 colon. The assay is described as follows: NCI-60 one-dose screen, 48 h (100 = growth as untreated, 0 = no growth, -100 = all killed). The conditions noted are these: 10 µM unless noted.
For the molecule `Nc1ccc(S(=O)(=O)c2ccc(NO)cc2)cc1`, the growth was 101% (inactive).

As to `COc1cc(NC(C)CCCN)c2nccc(C)c2c1OC` (stereo not given), the growth is 57.9% (inactive). `CCCC(=O)NNc1[nH]c(-c2cc(OC)c(OC)c(OC)c2)cc1C(=O)OCC`: the growth is 114% (inactive).

Consider `CC(C)OC(=O)c1ccc2n1CCCc1cnc(Nc3ccccc3)nc1-2`, for which the growth is 72.5% (inactive). The result for `COC(=O)c1ccc2[nH]c(O)c(C(=Nc3ccc(N(C)C(=O)CN4CCN(C)CC4)cc3)c3ccc(OC)cc3)c2c1` reads 20% (inactive). The result for `CC(=O)c1cc(Nc2cc(C)nc(N)n2)cc(C(C)=O)c1` reads 111% (inactive); that for `CCOC(=O)C1=C(C(F)(F)F)NC(=S)NC1CN1C(=O)c2ccccc2C1=O` (stereo not given), 108% (inactive); that for `CC(C)OC(=O)[C@H](C)N[P@@](=O)(OC[C@@]1(C)O[C@@H](n2cc(F)c(N)nc2=O)C[C@@H]1O[P@](=O)(N[C@@H](C)C(=O)OC(C)C)Oc1ccccc1)Oc1ccccc1`, 86% (inactive). With `COc1ccc(Cn2cc3c(c2-c2ccccc2)CCc2cnoc2-3)cc1OC`, the growth is 16.5% (inactive). In the case of `CC1C(=O)CCCC1=O`, the growth was 94% (inactive). In the case of `Brc1ccc(-c2nc3ccccc3s2)cc1`, the growth was 107% (inactive). As for `O=C(Nc1cccc(Cn2c(=O)[nH]c3ccc(Oc4ncccn4)cc3c2=O)c1)c1ccc(Cl)cc1`, the growth was 40.3% (inactive).

As for `Cc1ccc(S(=O)(=O)Nc2cccc(Cn3c(=O)[nH]c4ccc(Oc5ncccn5)cc4c3=O)c2)cc1`, the growth is 65.1% (inactive). In the case of `CC1(C)Oc2cc3oc(=O)ccc3cc2C[C@@H]1OCCOS(=O)(=O)c1ccc(C#N)cc1`, the growth is 97.2% (inactive). On to `COC1NC(Cl)=C(C#N)C(C#N)(C#N)C1(C)C` (stereo not given), for which the growth was 108% (inactive). As for `COc1ccccc1C(=O)Nc1cccc(-c2cc(=O)c3c(OC)c(OC)c(OC)cc3o2)c1`, the growth is 24.6% (inactive).

Turning to `C=C(NC(=O)[C@H](C(C)C)N(C)c1cccc2[nH]ccc12)C(=O)OC`, the growth was 99.1% (inactive). For the molecule `Cc1nc2c(nnn2-c2ccccc2)c2nc(-c3ccccc3)oc(=O)c12`, the growth is 113% (inactive). Turning to `CCCCCCCCCC[N+](C)(C)C`, the growth was 8.24% (active).

In the case of `CCOC(=O)c1ccc2n1CCCc1cnc(NC(C)=O)nc1-2`, the growth is 106% (inactive). Under `O=S(=O)(O)c1ccc2c(c1)Sc1cc(S(=O)(=O)O)ccc1O2` stands 106% (inactive). Consider `COc1cc(/C=C/C(=O)c2ccc(F)cc2)ccc1OCCCCOc1cc2c(cc1OC)C(=O)N1CCCC1C=N2` (stereo not given), for which the growth was -49.3% (active).

`COC(=O)C(C)[C@H]1CC[C@@H]2[C@]1(C)CC=C1[C@]23C=C[C@]2(C[C@@H](OC(C)=O)CC[C@]12C)C(C(=O)OC)C3C(=O)OC` (stereo not given in full): the growth was 95.2% (inactive). Regarding `COc1ccc2cnc(N)c(C#Cc3cc(C(=O)Nc4ccc(CN5CCN(C)CC5)c(C(F)(F)F)c4)cnc3C)c2c1`, the growth was 13.2% (inactive).

Take `COc1cccc2c1nc1cccc(OC)c1[n+]2[O-]`: the growth was 53.9% (inactive). Consider `O=C1/C(=N\c2cc(=O)[nH]n2S(=O)(=O)c2ccccc2)Nc2ccccc21`, for which the growth is 109% (inactive). Turning to `c1ccc(Nc2ccccn2)cc1`, the growth is 99.4% (inactive).

`COc1ccc(OC)c(Cn2cc3c(c2)-c2oncc2CC3)c1`: the growth is 22.3% (inactive). On to `O=C1C(=O)c2ccccc2C(O)=C1CCCc1ccc(C2CCCC2)cc1`, for which the growth was 34.7% (inactive).

In the case of `CCCOC(=O)c1c(C)n(C)c2scc[n+]12`, the growth was 79% (inactive). For the molecule `COc1cc(-c2nc3c(c(C)nc4c3nnn4-c3ccccc3)c(=O)o2)cc(OC)c1OC`, the growth was 115% (inactive). As for `COC(=O)Nc1nc2ccc(C(=O)c3ccccc3N(C)C3COC3)cc2[nH]1`, the growth is 9.07% (active). Take `COc1cc(Cn2ccc3c2-c2oncc2CC3)cc(OC)c1`: the growth is 14.9% (inactive).

Consider `c1ccc(Nc2ncc3c(n2)-c2cccn2CC3)cc1`, for which the growth is 114% (inactive). With `N=c1c2c(=O)n3c(nc2nc2sc4ccc(Cl)cc4n12)-c1ccccc1Sc1ccccc1-3`, the growth is 26.8% (inactive). As to `NC(=O)CC(NC(=O)COc1ccc(Cl)cc1Cl)C(=O)O` (stereo not given), the growth was 107% (inactive). Consider `C=C(C)[C@@H]1CC[C@]2(COC(=O)c3ccccc3C(=O)O)CC[C@]3(C)[C@H](CC[C@@H]4[C@@]5(C)CCCNC(C)(C)[C@@H]5CC[C@]43C)[C@@H]12`, for which the growth is 26.6% (inactive). As for `C/C=C(/C)C(=O)OC1C=C(CO)C(=O)C(OC(=O)/C(C)=C\C)C1C(C)C` (stereo not given), the growth is -65.6% (active). Under `CC(=O)OC1CC2C3CCC4C[C@@H](NC(=O)C=C(C)C)CC[C@]4(C)C3CC[C@]2(C)[C@H]1C(C)N(C)C` (stereo not given in full) stands -20.9% (active); under `CC(=O)/C(=C/c1ccc(-c2ccccc2)cc1)C(=O)c1ccccc1`, 70.2% (inactive).
